# Laboratory results as given in PubChem BioAssay AID720706 (Broad Institute, 2013).
# Values joined by “and” are separate entries in the source; they are usually repeats but may differ in a detail not shown here. Identical values can stand only once. The campaign covered roughly 350,000 compounds. About 5,500 (1.6%) were called active.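 How the source made its calls: active means significant combined selectivity score with lowered wild-type GFP, culture density cut under 30%, mutant RFP and density less affected; inactive means any of these conditions unmet.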 Many of the other results were omitted from the sample, so actives are more common in it than they were. A structure can be active in one record and inactive in another.
# Experiment: GFP drop in mixed WT/humanized-ribosome E. coli culture – GFP/RFP fluorescence, OD600, single point, bacterial rRNA inhibitor project, primary screen (AID 720706)
# Settings: E. coli WT GFP vs humanized-ribosome RFP mutants, 24 h; GFP signal change (wild-type ribosome): stronger effect = lower value, DMSO median 0, no signal -100; OD600 change: measured here: OD600 growth, DMSO median 0, no signal -100; RFP signal change: measured here: RFP humanized mutant strains, DMSO median 0, no signal -100, concentration not given here
SMILES,GFP signal change (wild-type ribosome),OD600 change,RFP signal change
CCCn1c(NC(=O)C23CC4CC(CC(O)(C4)C2)C3)nc2ccccc21,-30.1% (inactive),-35.7%,3.93%
Cc1nc2nc[nH]n2c(=O)c1C/C=C/c1ccccc1,-22.4% (active),1.36%,-5.82%
Cc1ccc(S(=O)(=O)N(C)C[C@@H]2Oc3c(NS(=O)(=O)c4ccc(F)cc4)cccc3C(=O)N([C@@H](C)CO)C[C@H]2C)cc1,-1.93% (inactive),3.45%,0.647%
Cc1noc(C)c1S(=O)(=O)N(C)C[C@H]1OCCCC[C@H](C)Oc2ccc(NC(=O)c3ccccc3)cc2C(=O)N([C@@H](C)CO)C[C@H]1C,-1% (inactive),-0.308%,2.4%
COc1ccc2oc(C(=O)NCC(Cc3ccccc3)N(C)C)c(C)c2c1 (stereo not given),0.609% (inactive),-7.21%,3.26%
O=C(Cc1ccc(Cl)cc1)NC1CCS(=O)(=O)C1 (stereo not given),-9.2% (inactive),1.76%,1.96%
C[C@H]1CN([C@@H](C)CO)C(=O)CCCn2nncc2CO[C@@H]1CN(C)C(=O)Nc1ccc(N2CCN(C)CC2)cc1,22.4% (inactive) and -1.77% (inactive),13.6% and 7.97%,3.72% and -0.742%
COc1ccc2c3c(n(C)c2c1)[C@@H](CO)N(C(=O)C1CC1)CC31CN(C(=O)C2CCOCC2)C1,-0.396% (inactive),5.66%,-5.33%
CN(C)C(=O)c1ccc(-c2ccc(C3[C@@H]4CN(S(=O)(=O)c5cccc(Cl)c5)C[C@H]3N4)cc2)cc1 (stereo not given in full),-4.17% (inactive),-4.3%,1.15%
CC(C)NC(=O)N(C)C[C@H]1Oc2ncc(C#CC3(O)CCCC3)cc2C(=O)N([C@H](C)CO)C[C@@H]1C,2.98% (inactive),9.89%,0.31%
COc1cccc(S(=O)(=O)N2C[C@@H](O)COC[C@H]3O[C@@H](CC(=O)N4CCOCC4)CC[C@@H]32)c1,0.378% (inactive),-0.728%,-3.58%
C[C@@H]1CN([C@@H](C)CO)C(=O)CCCn2nncc2CO[C@H]1CN(C)C(=O)Nc1ccc(C(F)(F)F)cc1,-16.6% (active) and -54% (inactive),-10.2% and -56.3%,5.18% and -10.9%
O=C(NN=Cc1ccccc1O)NN=Cc1ccccc1O,-15.2% (inactive),-34.3%,-9.61%
CC(NC(=O)Nc1ccc2c(c1)OCO2)c1ccncc1 (stereo not given),13.1% (inactive),4.68%,1.46%
C/C=C/c1ccc(C2[C@H]3CNC[C@@H]2N3Cc2cccc(OC)c2)cc1 (stereo not given in full),-0.328% (inactive) and 2.3% (inactive),8.38% and 9.5%,6.71% and 2.48%
